Screening results: PubChem BioAssay, National Center for Advancing Translational Sciences (NCATS)
Rows were chosen to be rich in hits. Some 6.6% of all compounds tested hit in one or more screens of this group.
TGFb inhibitor: TGF-b pathway inhibition; Potency, µM (titrated, usually from 46.1 µM), inactives show at the highest dose activity, negative = inhibition, actives largely listed as inhibitors; 410,000 compounds, 1.2% hits; HepG2 CAGA-GFP TGF-b/SMAD3 reporter, GFP fluorescence, 18 h; TGF-beta stimulated, 500 pg/mL final; note: % is set by controls: 0 for no effect and ±100 for the full control effect; nearly all actives have a fitted effect of over 65% in size
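Per well, imaged GFP fluorescence of HEPG2 CAGA-GFP cells gives the signal; cells get compound, then TGF-beta (500 pg/mL final), 18 h at 37 degrees C; %Activity versus -TGF-beta and +DMSO controls.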
HT1080-NT tox: kills 2HG-producing HT-1080-NT fibrosarcoma cells; 360,000 compounds, 1.6% hits; HT-1080-NT fibrosarcoma viability, CellTiter-Glo ATP luminescence, 48 h; Potency, µM (doses to about 46.1 µM), inactives show top-dose activity, negative = less viability, actives largely listed as cytotoxic;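 note: NT is the 2HG producing partner of a matched IDH1 knockdown line; 0% = DMSO-treated cells and -100% = media-only wells without cells; nearly all actives have a fitted effect of over 55% in size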
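Compounds were tested in concentration-response format on HT-1080-NT cells for 48 hours at 37 degrees C. Cell viability came from CellTiter-Glo luminescence; curves were classified by r2, response magnitude and activity.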
KB-3-1 tox: KB-3-1 parental cell cytotoxicity | Potency, µM (titrated, usually from 46.1 µM), hits mostly cytotoxic | AID 1347075 | 400,000 compounds, 1.4% hits | KB-3-1 viability, CellTiter-Glo ATP luminescence, 72 h; note: % is set by controls: 0 for no effect and ±100 for the full control effect; nearly all actives have a fitted effect of over 60% in size
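Here the drug-naive KB-3-1 line serves as comparator for MDR sub-line selectivity; cells received compound titrations, 72 h at 37 °C, then CellTiter-Glo readout.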
HepG2 viability: HepG2 cytotoxicity, counter-screen for TGF-b inhibitors; HepG2 CAGA-GFP viability, ATP luminescence, 18 h; Potency, µM (highest dose often 46.1 µM), without a hit: top-dose activity change, negative = cytotoxicity, most hits filed as cytotoxic; 410,000 compounds, 0.76% hits; AID 588856
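CellTiter-Glo luminescence gave cytotoxicity after 18 hours at 37 degrees C. The cells were HepG2 CAGA-GFP in 1% FBS DMEM, stimulated with 500 pg/mL TGF-beta after compound addition. %Activity was normalised to no-cell wells (complete cell-killing) and DMSO (no toxicity), and curves were fitted and classified.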
HT1080 IDH1KD tx: toxicity to HT-1080 IDH1 knockdown cells (counter line); HT-1080 IDH1 knockdown viability, ATP luminescence, 48 h; Potency, µM (series often up to 46.1 µM), for the others: at the top dose activity, negative = toxicity, actives largely listed as cytotoxic; 360,000 compounds, 2% hits; AID 686971;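 note: 0% = DMSO wells and -100% = cell-free medium wells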
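Cytotoxicity counter-line: IDH1KD HT-1080, 48 h, CellTiter-Glo. Curves classed by r2, magnitude and activity.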
KB-V1 cytotox: KB-V1 MDR subline cytotoxicity. 400,000 compounds, 3.4% hits. Potency, µM (series often up to 46.1 µM), actives largely listed as cytotoxic. KB-V1 MDR cells viability, CellTiter-Glo, 72 h; note: % is set by controls: 0 for no effect and ±100 for the full control effect; nearly all actives have a fitted effect of over 60% in size
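Cytotoxicity via CellTiter-Glo luminescence after 72 h compound exposure at 37 degrees C. Cells: drug-selected KB-V1 line, DMEM phenol-red free plus 10% FBS. Compounds tested at multiple concentrations; normalized data fitted to concentration-effect curves.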
* marks the source's active call; other numbers are inactive results; i = inactive; u = inconclusive; x = no result given; ! = not active in a repeat. Calls come from the whole dose curve; as a rule, active = well fitted curve in the direction sought with a large enough effect; inconclusive = small, poorly fitted or top-dose-only effect, or another doubt; inactive = no such curve, though single readings can be large; an effect the other way counts as inactive or inconclusive. Potency is the fitted concentration of half-maximal effect.

SMILES	TGFb inhibitor	HT1080-NT tox	KB-3-1 tox	HepG2 viability	HT1080 IDH1KD tx	KB-V1 cytotox
CCC(Sc1nc2sc(C(=O)OC)c(C)c2c(=O)n1N)C(=O)NCC1CCCO1 (centres undefined)	1%	6%	i	-17%	13%	16µM*
O=S(=O)(Nc1nc2ccccc2nc1N1CCN(c2ccccc2)CC1)c1ccc(F)cc1	u	-10%	u	-39%	-7%	5.2µM*
COc1cc(/C=N\NC(=O)c2ccc(Cl)cc2)ccc1Oc1ccc([N+](=O)[O-])cn1	-9%	-13%	i	1%	-14%	i
Cc1oc(-c2ccc(Cl)cc2)nc1CSCC(=O)NCCCN1CCOCC1	-13%	-7%	i	-1%	u	16µM*
COc1ccc(C(CNC(=O)c2cccc(N(C)C)c2)N2CCCC2)cc1 (centres undefined)	-12%	1%	i	-22%	0%	i
CC(NC(=S)Nc1ccc(OC(F)F)c(Cl)c1)C(C)(C)C (centres undefined)	13µM*	u	u	-36%	u	u
CN(C)c1ccc(/C=C/c2ccnc3ccccc23)c(N)c1	u	x	u	-36%	x	u
CN(CC(=O)Nc1cccc(F)c1)C(=O)CCSc1ccc(F)cc1	-1%	u	8.2µM*	-16%	-16%	u
COC(=O)C1=CN(c2ccc(Oc3ccccc3)cc2)C(N)=C(C#N)C1c1cccc(F)c1 (centres undefined)	x	-24%	i	x	-29%	i
COC(=O)c1ccccc1NC(=O)Nc1cccc(C)n1	-1%	-1%	u	8%	6%	i
Cc1cccc(CSC(Nc2ccc(F)cc2)=C(C#N)C#N)c1	5µM*	u	16µM*	-28%	-24%	u
Cc1c(Br)c([N+](=O)[O-])nn1CC(=O)N1CCc2ccccc2C1	11%	9%	i	16%	24%	16µM*
COc1ccc(OC)c(-c2nnc3n2N=C(c2ccc(OC)c(OC)c2)CS3)c1	u	x	u	-1%	x	u
CCN(CC)c1ccc(/C=N/Nc2ccc(C)cc2)c(O)c1	-10%	-7%	i	-6%	-6%	i
Cc1ccc(S(=O)(=O)c2c(CO)c(-c3ccccc3)nn2C)cc1	u	-13%	u	-14%	-24%	15µM*
Cc1cc[n+](CC(=O)c2ccc3c(c2)OCCO3)cc1	0%	-5%	i	-5%	11%	i
CCOc1ccc(C(C(=O)Nc2ccc(F)cc2)N(C(=O)Cn2nnc3ccccc32)C2CC2)cc1 (centres undefined)	u	-22%	i	-11%	-24%	23µM*
O=C(CCc1cn(Cc2ccccc2F)c2ccccc12)NCc1ccc(Cl)cc1	u	x	x	-30%	x	x
O=C(N/N=C/c1ccccc1F)NC12CC3CC(CC(C3)C1)C2	0%	7%	i	0%	1%	i
COc1ccc(S(=O)(=O)N2CCOCC2)cc1NC(=O)CO/N=C/c1ccccc1OC(F)F	-2%	0%	i	17%	-2%	u
COc1cc(NC(=O)c2cccc(S(=O)(=O)N3CCCCC3)c2)cc(OC)c1OC	-1%	-6%	i	-21%	-8%	u
COc1cccc(N(C(=O)CCl)C(C(=O)NCCc2ccccc2)c2cccs2)c1 (centres undefined)	13µM*	1.6µM*	u	-106%	1.3µM*	u
CCCN(CCC)CC(O)Cn1cc(/C=C/C(=O)c2ccc(Br)cc2)c2ccccc21 (centres undefined)	8%	x	i	-35%	x	i
COc1ccc(S(=O)(=O)c2c(Nc3cccc(C)c3C)sc(C(=O)c3ccccc3)c2N)cc1	19%	x	x	-1%	x	x
Cc1nc(-c2ccccc2)nc2[nH]c(=O)n(-c3ccccc3)c(=O)c12	-6%	4%	u	-18%	-10%	21µM*
SMILES	TGFb inhibitor	HT1080-NT tox	KB-3-1 tox	HepG2 viability	HT1080 IDH1KD tx	KB-V1 cytotox
CC(=O)N1c2ccc(S(=O)(=O)NCC3CCC(C(=O)Nc4cc(C)ccn4)CC3)cc2CC1C (centres undefined)	u	u	23µM*	-13%	u	i
Cc1ccc(NC(=S)NNC(=O)c2c([N+](=O)[O-])c(C)nn2C)cc1	-2%	5.6µM*	i	-3%	5µM*	i
O=C(CN1CCCN(Cc2ccccc2F)S1(=O)=O)Nc1ccc(F)c(Cl)c1	-47%	x	i	-38%	x	i
Cc1ccc(N(CC(=O)NC2CCCC2)C(=O)CCCC(=O)Nc2ccccn2)cc1C	6%	18%	i	10%	11%	i
Cn1c(CNc2ccc(Br)cc2)nc2ccccc21	-8%	-6%	u	-20%	-3%	15µM*
C=CCn1c(N2CCCCCC2)nc2c1c(=O)n(C)c(=O)n2C	-25%	-3%	i	-1%	8%	16µM*
O=C(NN=Cc1c(O)ccc2ccccc12)c1ccc2c(c1)OCO2	u	5.8µM*	u	-81%	5.2µM*	u
O=C1c2cccc3cccc(c23)C(=O)N1CCN1CCN(C(=S)Nc2ccccc2)CC1	-17%	12%	i	-45%	0%	18µM*
Cn1nc(C(=O)NNC(=O)Cc2ccc(S(=O)(=O)N3CCOCC3)s2)c2ccccc2c1=O	15%	-4%	i	6%	2%	i
Cc1cccc(NC(=O)CSc2nc3n[nH]c(C)c3c(=N)n2-c2cccc(Cl)c2)c1	u	x	x	-33%	x	x
CCOc1ccccc1CNC(=O)CN1C(=O)CCCc2ccccc21	0%	x	i	-5%	x	i
COc1cc(OC)c2c(-c3ccccc3)cc(=O)oc2c1	-1%	2%	i	-8%	1%	i
CSc1ccc2c(c1)C(N1CCN(C)CC1)Cc1ccc(F)cc1S2 (centres undefined)	u	u	i	-130%	u	i
Cc1cc(C)c(NC(=O)CCC(=O)N2Cc3ccccc3Oc3ncccc32)c(C)c1	11%	x	i	-4%	x	i
COc1ccc(Cl)cc1NC(=O)CN1C(=O)C(C)(C)c2cc(S(=O)(=O)N3CCCCC3)ccc21	-14%	x	i	3%	x	i
CC(C)N(Cc1nc(-c2ccccc2)no1)C(=O)CN1C(=O)c2ccccc2C1=O	-17%	16%	i	-2%	-2%	10µM*
COc1ccc(S(=O)(=O)N2Cc3ccccc3CC2C(=O)Nc2nccs2)cc1 (centres undefined)	u	u	i	-37%	u	21µM*
